Results published in PubChem BioAssay (EPA / NIEHS).
Results filed as inconclusive are left out. The source made the active and inactive calls. Rule for the calls, unless noted: active = hit-call score of the fitted dose curve at least 0.9, where 1 is the maximum; inconclusive = response in the unintended direction; inactive = score below 0.9.

How the values were obtained:
[1] = ATG_TCF_b_cat_CIS: Attagene CIS-FACTORIAL HepG2 Assay for human T-Cell-Factor with beta-catenin (TCF/b-cat) (AID 2282965; active = hit-call score of the fitted dose curve at least 0.9, where 1 is the maximum; inactive = score below 0.9); conditions: HepG2 TCF/beta-catenin cis-reporter transcription, actives raise or lower the signal
Outline: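 Endogenous TCF/LEF activity read as reporter transcript level via RT-PCR and capillary electrophoresis fluorescence in transfected HepG2, 24 h exposure; gain or loss of signal fitted against DMSO controls.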

[2] = ATG_TAL_CIS: Attagene CIS-FACTORIAL HepG2 Assay for human TAL Basal Promoter (AID 2282966; active = hit-call score of the fitted dose curve at least 0.9, where 1 is the maximum; inactive = score below 0.9;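 note: background control endpoint measuring basal TAL promoter reporter mRNA not a specific factor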); conditions: HepG2 Attagene cis-factorial TAL promoter reporter; actives raise or lower the signal
Outline: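 Background-control endpoint: basal TAL promoter reporter transcripts in transiently transfected HepG2, measured 24 h after dosing. Read-out by RT-PCR with fluorescent primer extension and capillary electrophoresis; gain or loss of signal fitted relative to DMSO.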

[3] = ATG_TGFb_CIS: Attagene CIS-FACTORIAL HepG2 Assay for human Transforming Growth Factor (TGF) (AID 2282967; active = hit-call score of the fitted dose curve at least 0.9, where 1 is the maximum; inactive = score below 0.9); conditions: HepG2 Attagene CIS TGFb reporter, mRNA transcription; actives raise or lower the signal
Outline: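 Liver HepG2 line, cis-factorial reporter panel, 24 h dosing. Quantitation: RT-PCR products labeled with 6-FAM, cut with HpaI, resolved by capillary electrophoresis; DMSO-referenced bidirectional analysis.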

[4] = ATG_VDRE_CIS: Attagene CIS-FACTORIAL HepG2 Assay for human Vitamin D Receptor Element (VDRE) (AID 2282968; active = hit-call score of the fitted dose curve at least 0.9, where 1 is the maximum; inactive = score below 0.9); conditions: HepG2 VDRE cis-reporter transcription, actives raise or lower the signal
Outline: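 Measures endogenous factor activity through cis-element-driven reporter transcripts in transiently transfected HepG2. Cells are treated 24 h; reporter mRNA is quantified by RT-PCR and capillary electrophoresis; fitting is bidirectional.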

[5] = target: Nuclear receptor subfamily 1 group I member 3 (Homo sapiens) (UniProt Q14994); experiment: ATG_CAR_TRANS: Attagene TRANS-FACTORIAL HepG2 Assay for human Constitutive Androstane Receptor (CAR) (AID 2282969); conditions: HepG2 Attagene TRANS-FACTORIAL CAR reporter;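 note: activators raise reporter mRNA above DMSO so AC50 marks induction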
Outline: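 Signal is reporter mRNA induction relative to DMSO, measured 24 h after dosing by RT-PCR with fluorescent primer extension and capillary electrophoresis. Human HepG2 liver cells carried transiently transfected chimeric NR-Gal4/GAL4-UAS reporter constructs.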

[6] = target: Steroid hormone receptor ERR1 (Homo sapiens) (UniProt P11474); experiment: ATG_ERRa_TRANS: Attagene TRANS-FACTORIAL HepG2 Assay for human Estrogen-Related Receptor alpha (ERRa) (AID 2282971); conditions: HepG2 Attagene TRANS reporter, ERRa transactivation
Outline: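 Reporter transcripts from ERRa-Gal4 chimera activity measured in transiently transfected human HepG2 cells 24 hours after dosing, using RT-PCR with 6-FAM primer extension, HpaI digestion and capillary electrophoresis; DMSO is baseline.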

[7] = target: X-box-binding protein 1 (Homo sapiens) (UniProt P17861); experiment: ATG_Xbp1_CIS: Attagene CIS-FACTORIAL HepG2 Assay for human X-box Binding Protein 1 (XBP1) (AID 2282972; active = hit-call score of the fitted dose curve at least 0.9, where 1 is the maximum; inactive = score below 0.9); conditions: HepG2 XBP1 cis-element reporter, Attagene multiplex; actives raise or lower the signal
Outline: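 Changes in reporter transcript abundance, read by RT-PCR and capillary electrophoresis, reflect endogenous transcription factor activity. Transfected HepG2 cells received compound for 24 hours; DMSO defined baseline for bidirectional analysis.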

[8] = ATG_GAL4_TRANS: Attagene TRANS-FACTORIAL HepG2 Assay for GAL4 (Internal Marker) (AID 2282976); conditions: HepG2 Attagene TRANS GAL4 internal marker reporter
Outline: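 In transfected human HepG2 liver cells dosed 24 h, GAL4 reporter mRNA serves as a baseline marker. Detection by RT-PCR with fluorescent capillary electrophoresis, activity fitted upward relative to DMSO.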

[9] = target: Estrogen-related receptor gamma (Homo sapiens) (UniProt P62508); experiment: ATG_ERRg_TRANS: Attagene TRANS-FACTORIAL HepG2 Assay for human Estrogen-Related Receptor gamma (ERRg) (AID 2282977); conditions: HepG2 Attagene TRANS reporter, ERRg transactivation;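 note: hits increase reporter signal over DMSO so potencies reflect activators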
Outline: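 Exogenous NR-Gal4 chimera activity was assessed in HepG2 cells bearing transfected GAL4-UAS reporters. After 24 h dosing, total RNA underwent RT-PCR, fluorescent primer extension and HpaI digestion before capillary electrophoresis, with gain of signal scored against DMSO.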

[10] = target: Glucocorticoid receptor (Homo sapiens) (UniProt P04150); experiment: ATG_GR_TRANS: Attagene TRANS-FACTORIAL HepG2 Assay for human Glucocorticoid Receptor (GR) (AID 2282978); conditions: HepG2 Attagene TRANS GR reporter, mRNA transcription;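 note: activators score as hits since higher reporter transcript over DMSO is fitted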
Outline: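 HepG2 cells transiently transfected with multiplexed reporter units in which chimeric NR-GAL4 proteins drive GAL4-UAS reporters; 24 h compound exposure. Reporter mRNA measured by RT-PCR, 6-FAM labelling, HpaI digestion and capillary electrophoresis; gain-of-signal fitted versus DMSO.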

[11] = ATG_M_06_TRANS: Attagene TRANS-FACTORIAL HepG2 Assay for M06 Transcription Factor (Internal Marker) (AID 2282983); conditions: HepG2 Attagene TRANS M06 internal marker reporter
Outline: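 Background-control reporter readout: after 24 h chemical exposure of transiently transfected HepG2 (GAL4-UAS reporter units), mRNA quantified by RT-PCR with fluorescent labeling and capillary electrophoresis. Gain-of-signal fitting against DMSO baseline.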

[12] = target: Transcriptional activator Myb (Homo sapiens) (UniProt P10242); experiment: ATG_Myb_CIS: Attagene CIS-FACTORIAL HepG2 Assay for human Myeloblastosis (Myb) Proto-Oncogene Transcription Factor (AID 2282986; active = hit-call score of the fitted dose curve at least 0.9, where 1 is the maximum; inactive = score below 0.9); conditions: HepG2 Attagene CIS-FACTORIAL Myb reporter transcription; actives raise or lower the signal
Outline: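 HepG2 cells were transiently transfected with cis-regulated multiple reporter transcription units reflecting endogenous Myb activity, then exposed to compound for 24 hours. Reporter mRNA was measured by RT-PCR with capillary electrophoresis; bidirectional fitting versus DMSO baseline.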

[13] = target: Estrogen receptor (Homo sapiens) (UniProt P03372); experiment: ATG_ERa_TRANS: Attagene TRANS-FACTORIAL HepG2 Assay for human Estrogen Receptor alpha (ERa) (AID 2282970); conditions: HepG2 Attagene TRANS ERa GAL4 reporter, mRNA
Outline: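 Reporter transcripts were measured 24 h after dosing by RT-PCR with fluorescent primer extension and capillary electrophoresis. The system is transiently transfected HepG2 expressing exogenous NR-Gal4 chimeras driving GAL4-UAS reporters; DMSO is the baseline.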

[14] = ATG_M_19_TRANS: Attagene TRANS-FACTORIAL HepG2 Assay for M19 Transcription Factor (Internal Marker) (AID 2282974); conditions: HepG2 Attagene TRANS-FACTORIAL M19 internal marker reporter
Outline: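 HepG2 cells transiently transfected with multiple GAL4-UAS reporter transcription units were exposed to chemicals for 24 h. Reporter mRNA was read by RT-PCR, 6-FAM primer extension, HpaI digestion and capillary electrophoresis; gain of signal fitted relative to DMSO.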

[15] = target: Bile acid receptor (Homo sapiens) (UniProt Q96RI1); experiment: ATG_FXR_TRANS: Attagene TRANS-FACTORIAL HepG2 Assay for Farnesoid X Receptor (FXR) (AID 2282979); conditions: HepG2 Attagene TRANS FXR-GAL4 reporter transcription;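 note: hits raise reporter mRNA above DMSO so AC50 marks FXR activation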
Outline: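 Reporter transcripts from transfected HepG2 cells were measured 24 h after dosing, using RT-PCR with capillary electrophoresis of 6-FAM-labelled fragments. The read-out reflects activity of exogenous FXR-Gal4 chimera on GAL4-UAS units, with induction relative to DMSO.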

[16] = target: Oxysterols receptor LXR-beta (Homo sapiens) (UniProt P55055); experiment: ATG_LXRb_TRANS: Attagene TRANS-FACTORIAL HepG2 Assay for human Liver X Receptor beta (LXRb) (AID 2282981); conditions: HepG2 Attagene TRANS GAL4-LXRb reporter, mRNA
Outline: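 After 24 h of chemical treatment, transfected HepG2 cells yield total RNA; reporter cDNA is PCR-amplified, FAM-labelled, HpaI-cut and run on capillary electrophoresis. Signal reflects chimeric LXRb-Gal4 activity on GAL4-UAS reporters.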

[17] = ATG_M_32_TRANS: Attagene TRANS-FACTORIAL HepG2 Assay for M32 Transcription Factor (Internal Marker) (AID 2282984); conditions: HepG2 Attagene TRANS M32 internal marker reporter
Outline: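 Cell-based TRANS-format assay in HepG2: exogenous chimeric GAL4 reporter units transiently expressed, compounds applied 24 h. Reporter mRNA detected by RT-PCR plus capillary electrophoresis; this readout is an internal background marker.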

[18] = target: Nuclear receptor subfamily 4 group A member 2 (Homo sapiens) (UniProt P43354); experiment: ATG_NURR1_TRANS: Attagene TRANS-FACTORIAL HepG2 Assay for human Nuclear Receptor Related Protein 1 (NURR1) (AID 2282985); conditions: HepG2 Attagene TRANS reporter, mRNA readout
Outline: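 Measures transcriptional activation by an exogenous NR-Gal4 chimera in transfected HepG2 liver cells. After 24 h, reporter RNA is reverse-transcribed, amplified and resolved by capillary electrophoresis; DMSO defines baseline.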

[19] = target: Oxysterols receptor LXR-alpha (Homo sapiens) (UniProt Q13133); experiment: ATG_LXRa_TRANS: Attagene TRANS-FACTORIAL HepG2 Assay for human Liver X Receptor alpha (LXRa) (AID 2282980); conditions: HepG2 Attagene TRANS reporter, LXRa transactivation
Outline: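 Chemical-induced reporter mRNA measured by RT-PCR with fluorescent labelling and capillary electrophoresis after 24 h dosing of transiently transfected HepG2 cells expressing exogenous NR-Gal4 chimeras; increases scored against DMSO baseline.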

[20] = target: Hepatocyte nuclear factor 4-alpha (Homo sapiens) (UniProt P41235); experiment: ATG_HNF4a_TRANS: Attagene TRANS-FACTORIAL HepG2 Assay for human Hepatocyte Nuclear Factor 4 alpha (HNF4a) (AID 2282982); conditions: HepG2 HNF4a transactivation reporter, mRNA readout
Outline: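 Multiplexed reporter assay: transfected HepG2, 24 h exposure, total RNA → oligo(dT) RT → PCR → 6-FAM extension → HpaI digest → CE fluorescence. DMSO = negative control.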

Measured: AC50

Sequence of Glucocorticoid receptor (Homo sapiens) (P04150 whole entry, looked up, the tested form may be a part): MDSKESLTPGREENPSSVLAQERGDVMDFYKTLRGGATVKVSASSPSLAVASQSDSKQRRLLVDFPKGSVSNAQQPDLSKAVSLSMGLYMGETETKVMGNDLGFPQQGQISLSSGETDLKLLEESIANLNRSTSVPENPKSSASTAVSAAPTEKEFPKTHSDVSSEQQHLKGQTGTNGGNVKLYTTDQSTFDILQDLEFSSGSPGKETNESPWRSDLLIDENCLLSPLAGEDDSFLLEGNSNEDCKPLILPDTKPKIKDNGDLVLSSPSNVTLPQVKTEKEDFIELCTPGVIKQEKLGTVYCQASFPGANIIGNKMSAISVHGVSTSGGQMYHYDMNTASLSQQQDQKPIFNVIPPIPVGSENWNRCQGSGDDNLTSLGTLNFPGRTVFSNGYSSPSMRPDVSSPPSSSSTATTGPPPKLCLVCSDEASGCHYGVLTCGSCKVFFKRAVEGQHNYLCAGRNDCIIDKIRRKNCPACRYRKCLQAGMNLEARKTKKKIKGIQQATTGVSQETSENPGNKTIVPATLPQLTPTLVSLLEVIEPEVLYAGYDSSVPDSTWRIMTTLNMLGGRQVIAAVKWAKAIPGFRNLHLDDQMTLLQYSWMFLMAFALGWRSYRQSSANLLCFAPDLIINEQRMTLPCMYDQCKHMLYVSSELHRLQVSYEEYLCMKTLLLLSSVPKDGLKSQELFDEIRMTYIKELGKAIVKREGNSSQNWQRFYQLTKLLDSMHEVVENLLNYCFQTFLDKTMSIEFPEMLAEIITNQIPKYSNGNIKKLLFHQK
Sequence of Transcriptional activator Myb (Homo sapiens) (P10242 whole entry, looked up): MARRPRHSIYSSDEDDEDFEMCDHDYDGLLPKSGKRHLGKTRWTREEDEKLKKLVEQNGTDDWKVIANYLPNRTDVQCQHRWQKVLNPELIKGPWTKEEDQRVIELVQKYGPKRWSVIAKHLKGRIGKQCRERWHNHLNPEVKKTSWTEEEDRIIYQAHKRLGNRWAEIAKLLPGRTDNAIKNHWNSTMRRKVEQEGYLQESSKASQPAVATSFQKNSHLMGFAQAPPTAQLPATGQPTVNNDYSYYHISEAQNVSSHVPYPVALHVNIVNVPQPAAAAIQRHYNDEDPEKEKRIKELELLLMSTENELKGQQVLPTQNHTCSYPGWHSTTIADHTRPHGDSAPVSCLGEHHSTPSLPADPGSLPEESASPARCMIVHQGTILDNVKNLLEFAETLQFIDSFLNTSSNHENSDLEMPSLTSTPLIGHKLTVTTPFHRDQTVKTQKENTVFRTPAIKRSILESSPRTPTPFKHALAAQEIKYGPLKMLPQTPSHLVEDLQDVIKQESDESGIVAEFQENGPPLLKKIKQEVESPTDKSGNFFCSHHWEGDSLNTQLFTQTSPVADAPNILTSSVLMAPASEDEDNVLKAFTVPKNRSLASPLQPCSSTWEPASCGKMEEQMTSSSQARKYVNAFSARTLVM
Sequence of Oxysterols receptor LXR-beta (Homo sapiens) (P55055 whole entry, looked up, the tested form may be a part): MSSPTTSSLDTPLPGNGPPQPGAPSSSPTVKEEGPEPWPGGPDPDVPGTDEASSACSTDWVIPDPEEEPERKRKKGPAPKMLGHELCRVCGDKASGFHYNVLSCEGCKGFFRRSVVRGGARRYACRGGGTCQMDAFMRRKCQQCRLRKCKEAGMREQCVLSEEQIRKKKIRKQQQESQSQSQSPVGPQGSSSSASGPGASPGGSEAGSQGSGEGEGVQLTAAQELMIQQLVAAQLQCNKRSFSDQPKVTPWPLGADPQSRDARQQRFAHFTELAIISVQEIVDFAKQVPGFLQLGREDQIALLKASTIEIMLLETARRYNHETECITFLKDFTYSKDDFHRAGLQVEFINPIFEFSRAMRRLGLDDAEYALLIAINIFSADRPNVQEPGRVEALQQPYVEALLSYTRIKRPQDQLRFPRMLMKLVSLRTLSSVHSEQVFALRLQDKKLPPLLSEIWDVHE
Sequence of Bile acid receptor (Homo sapiens) (Q96RI1 whole entry, looked up, the tested form may be a part): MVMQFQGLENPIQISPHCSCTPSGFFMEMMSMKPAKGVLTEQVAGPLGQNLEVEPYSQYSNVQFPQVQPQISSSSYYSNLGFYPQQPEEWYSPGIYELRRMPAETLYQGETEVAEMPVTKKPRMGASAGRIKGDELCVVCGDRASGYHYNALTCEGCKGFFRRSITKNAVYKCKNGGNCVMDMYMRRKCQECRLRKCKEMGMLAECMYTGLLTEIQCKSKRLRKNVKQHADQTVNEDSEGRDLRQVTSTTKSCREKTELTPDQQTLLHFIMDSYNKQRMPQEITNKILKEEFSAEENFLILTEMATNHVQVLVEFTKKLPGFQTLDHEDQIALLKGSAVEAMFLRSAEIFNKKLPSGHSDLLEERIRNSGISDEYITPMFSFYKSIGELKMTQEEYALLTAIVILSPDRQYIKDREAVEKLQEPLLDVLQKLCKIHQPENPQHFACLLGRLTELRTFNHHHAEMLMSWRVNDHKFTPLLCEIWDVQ
Sequence of Nuclear receptor subfamily 1 group I member 3 (Homo sapiens) (Q14994 whole entry, looked up, the tested form may be a part): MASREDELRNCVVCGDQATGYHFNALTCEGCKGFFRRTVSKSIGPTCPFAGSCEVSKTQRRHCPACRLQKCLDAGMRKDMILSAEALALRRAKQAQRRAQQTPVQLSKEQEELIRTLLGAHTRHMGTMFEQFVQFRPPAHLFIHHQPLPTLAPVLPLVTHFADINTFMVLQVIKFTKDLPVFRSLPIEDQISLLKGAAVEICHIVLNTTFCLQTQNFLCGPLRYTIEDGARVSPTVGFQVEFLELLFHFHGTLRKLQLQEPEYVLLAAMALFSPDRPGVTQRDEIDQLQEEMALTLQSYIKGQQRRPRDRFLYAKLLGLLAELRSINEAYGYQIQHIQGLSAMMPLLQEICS
Sequence of Steroid hormone receptor ERR1 (Homo sapiens) (P11474 whole entry, looked up, the tested form may be a part): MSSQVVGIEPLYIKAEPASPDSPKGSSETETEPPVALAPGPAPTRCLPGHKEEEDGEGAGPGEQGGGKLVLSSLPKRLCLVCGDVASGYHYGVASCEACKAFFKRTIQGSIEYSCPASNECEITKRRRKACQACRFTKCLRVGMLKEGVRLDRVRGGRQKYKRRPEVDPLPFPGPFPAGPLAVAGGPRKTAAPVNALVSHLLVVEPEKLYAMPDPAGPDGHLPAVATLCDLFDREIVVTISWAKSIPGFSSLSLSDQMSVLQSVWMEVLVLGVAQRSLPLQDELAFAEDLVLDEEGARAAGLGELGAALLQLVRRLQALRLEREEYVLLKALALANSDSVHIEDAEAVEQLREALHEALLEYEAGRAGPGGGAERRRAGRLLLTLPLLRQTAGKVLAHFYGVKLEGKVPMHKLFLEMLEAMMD
Sequence of Estrogen-related receptor gamma (Homo sapiens) (P62508 whole entry, looked up, the tested form may be a part): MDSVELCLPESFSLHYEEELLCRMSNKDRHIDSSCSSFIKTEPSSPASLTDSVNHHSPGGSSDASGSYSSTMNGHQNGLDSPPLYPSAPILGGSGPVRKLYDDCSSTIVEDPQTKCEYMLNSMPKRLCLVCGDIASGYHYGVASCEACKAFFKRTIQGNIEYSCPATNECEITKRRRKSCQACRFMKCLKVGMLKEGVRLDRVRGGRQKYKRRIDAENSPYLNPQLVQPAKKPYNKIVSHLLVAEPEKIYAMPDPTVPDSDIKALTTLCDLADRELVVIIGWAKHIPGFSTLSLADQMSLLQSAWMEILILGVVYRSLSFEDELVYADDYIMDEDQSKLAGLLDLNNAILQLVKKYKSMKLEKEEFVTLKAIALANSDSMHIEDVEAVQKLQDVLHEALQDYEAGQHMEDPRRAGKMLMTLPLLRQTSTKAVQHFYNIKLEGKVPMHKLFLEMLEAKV
Sequence of Hepatocyte nuclear factor 4-alpha (Homo sapiens) (P41235 whole entry, looked up): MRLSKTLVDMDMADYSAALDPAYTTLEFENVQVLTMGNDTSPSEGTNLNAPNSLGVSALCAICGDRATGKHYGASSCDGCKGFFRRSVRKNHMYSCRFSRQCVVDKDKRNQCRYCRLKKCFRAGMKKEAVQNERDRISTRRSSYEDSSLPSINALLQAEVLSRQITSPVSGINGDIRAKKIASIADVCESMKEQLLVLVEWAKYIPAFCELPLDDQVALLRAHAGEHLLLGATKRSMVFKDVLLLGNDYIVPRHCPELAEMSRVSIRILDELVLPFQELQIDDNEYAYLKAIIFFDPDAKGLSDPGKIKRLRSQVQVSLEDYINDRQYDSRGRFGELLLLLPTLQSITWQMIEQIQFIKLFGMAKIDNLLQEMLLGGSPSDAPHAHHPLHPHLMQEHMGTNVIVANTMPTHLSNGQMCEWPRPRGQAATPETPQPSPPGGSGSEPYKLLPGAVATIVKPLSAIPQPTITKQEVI
Sequence of Nuclear receptor subfamily 4 group A member 2 (Homo sapiens) (P43354 whole entry, looked up, the tested form may be a part): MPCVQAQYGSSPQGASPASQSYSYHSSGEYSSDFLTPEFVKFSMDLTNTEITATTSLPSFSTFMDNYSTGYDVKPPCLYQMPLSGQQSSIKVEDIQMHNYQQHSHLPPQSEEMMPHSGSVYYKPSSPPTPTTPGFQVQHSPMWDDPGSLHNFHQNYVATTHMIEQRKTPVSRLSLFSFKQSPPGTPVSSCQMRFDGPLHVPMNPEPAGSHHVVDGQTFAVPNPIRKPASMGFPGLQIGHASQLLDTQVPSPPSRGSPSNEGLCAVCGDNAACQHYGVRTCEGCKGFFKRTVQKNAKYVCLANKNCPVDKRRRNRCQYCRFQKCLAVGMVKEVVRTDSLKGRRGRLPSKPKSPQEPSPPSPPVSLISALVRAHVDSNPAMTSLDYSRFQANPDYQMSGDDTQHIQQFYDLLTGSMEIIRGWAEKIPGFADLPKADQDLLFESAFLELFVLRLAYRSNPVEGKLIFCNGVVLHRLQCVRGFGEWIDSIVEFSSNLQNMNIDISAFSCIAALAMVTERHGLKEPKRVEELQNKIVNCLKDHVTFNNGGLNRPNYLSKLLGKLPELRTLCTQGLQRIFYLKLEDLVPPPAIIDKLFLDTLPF
Sequence of X-box-binding protein 1 (Homo sapiens) (P17861 whole entry, looked up): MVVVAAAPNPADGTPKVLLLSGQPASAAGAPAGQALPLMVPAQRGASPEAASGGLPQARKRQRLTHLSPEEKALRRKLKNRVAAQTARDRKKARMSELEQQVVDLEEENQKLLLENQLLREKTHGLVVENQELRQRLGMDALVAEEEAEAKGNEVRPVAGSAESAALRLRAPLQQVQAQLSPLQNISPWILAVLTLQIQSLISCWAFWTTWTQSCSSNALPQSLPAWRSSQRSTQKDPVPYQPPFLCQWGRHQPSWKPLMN

OCCCCl
not listed: [13] | [14] | [15] | [16] | [17] | [18] | [19] | [20]
inactive: all other assays above

CC(C)CCCC(C)CCO (stereo not drawn)
not listed: [5] | [6] | [9] | [11] | [12] | [19] | [20]
inactive: all other assays above

NS(=O)(=O)C(F)(F)C(F)(F)C(F)(F)C(F)(F)C(F)(F)C(F)(F)F
active: [3] 54.4 µM | [4] 36.4 µM
inactive: [1] | [2] | [5] | [10] | [15] | [19] | [16] | [20] | [11] | [17]

CCOC(=O)CC(=O)C(F)(F)C(F)(F)F
not listed: [5] | [7] | [11] | [14] | [17]
inactive: all other assays above

Nc1c(Br)cc([N+](=O)[O-])cc1Br
not listed: [5] | [11] | [14] | [16] | [18]
inactive: all other assays above

CCc1ccc(C)nc1
not listed: [6] | [9] | [13] | [14] | [16] | [17] | [18]
inactive: all other assays above

CCOC(C=C(C)CCC=C(C)C)OCC
active: [4] 49.7 µM
not listed: [5] | [7] | [10] | [11] | [15] | [16] | [18] | [19]
inactive: all other assays above

CC(C)CC=C(C=O)c1ccccc1
active: [13] 21.5 µM
not listed: [5] | [11] | [14] | [16] | [17] | [19] | [20]
inactive: all other assays above

CCCCCCCCCc1ccc(OCCO)cc1
inactive: [2] | [3] | [4] | [13] | [7] | [14] | [10] | [15] | [11]
active: [1] 21.5 µM | [12] 17.6 µM

COC(F)(C(F)F)C(F)(F)F (stereo not drawn)
not listed: [5] | [9] | [14] | [15] | [16] | [17] | [19] | [20]
inactive: all other assays above
